Values joined by “and” are separate entries in the source; they are usually repeats but may differ in a detail not shown here. Identical values can stand only once. Compounds without any hit were thinned out: in the full panel of roughly 83,000, 20% have a hit.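 Plates (96-well) were seeded with cells, treated with compound at one concentration, and incubated for 48 hours before percent growth was determined.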 Active and inactive are the calls of the source. Rule for the calls: active = growth percent below 10; inactive = the rest.
Key:
Test in all cases: NCI-60 one-dose screen, 48 h (100 = growth as untreated, 0 = no growth, -100 = all killed)
SR leukemia = settings: 10 µM unless noted
OVCAR-8 ovarian = system: OVCAR-8 ovarian
OVCAR-5 ovarian = system: OVCAR-5 ovarian
OVCAR-4 ovarian = system: OVCAR-4 ovarian
SK-OV-3 ovarian = system: SK-OV-3 ovarian
IGROV1 ovarian = system: IGROV1 ovarian
OVCAR-3 ovarian = system: OVCAR-3 ovarian
HS 578T breast = system: HS 578T breast
NCI/ADR-RES ovarian = system: NCI/ADR-RES ovarian
RPMI-8226 leukemia = system: RPMI-8226 leukemia

Measured: growth

CC1=NN(C2=NC(=O)C(CC(=O)Nc3ccccc3C(F)(F)F)S2)C(c2ccc(N(C)C)cc2)C1 (stereo not given)
inactive: SR leukemia 16.5% | OVCAR-8 ovarian; 10 µM unless noted 52.6% | OVCAR-5 ovarian; 10 µM unless noted 86% | OVCAR-4 ovarian; 10 µM unless noted 47.5% | SK-OV-3 ovarian; 10 µM unless noted 80.6% | IGROV1 ovarian; 10 µM unless noted 59.2% | OVCAR-3 ovarian; 10 µM unless noted 44.9% | HS 578T breast; 10 µM unless noted 43.8% | NCI/ADR-RES ovarian; 10 µM unless noted 62.7%

Cc1ccc(C(=O)Nc2cc(-n3ccnc3)cc(C(F)(F)F)c2)cc1-n1cc(-c2cnc3cccnn23)nn1
inactive: SR leukemia 114% | OVCAR-8 ovarian; 10 µM unless noted 103% | OVCAR-5 ovarian; 10 µM unless noted 66.6% | OVCAR-4 ovarian; 10 µM unless noted 104% | SK-OV-3 ovarian; 10 µM unless noted 124% | OVCAR-3 ovarian; 10 µM unless noted 133% | HS 578T breast; 10 µM unless noted 94.9% | NCI/ADR-RES ovarian; 10 µM unless noted 115%

CC/C(=C(\c1ccc(O)cc1)c1ccc(OCCN(C)C(=O)COCCNC(=O)Cc2ccc3c(c2)CN([C@@H]2CCC(=O)NC2=O)C3=O)cc1)c1ccccc1
inactive: RPMI-8226 leukemia; 1 µM 83.7% | RPMI-8226 leukemia; 10 µM 51.8% | OVCAR-8 ovarian; 1 µM 67.7% | OVCAR-8 ovarian; 10 µM 15.1% | OVCAR-5 ovarian; 1 µM 94.7% | OVCAR-5 ovarian; 10 µM 65.5% | OVCAR-4 ovarian; 1 µM 91.3% | OVCAR-4 ovarian; 10 µM 38.7% | SK-OV-3 ovarian; 1 µM 81% | SK-OV-3 ovarian; 10 µM 57.8% | IGROV1 ovarian; 1 µM 38.5% | OVCAR-3 ovarian; 1 µM 85.9% | OVCAR-3 ovarian; 10 µM 54.8% | HS 578T breast; 1 µM 48.7% | NCI/ADR-RES ovarian; 1 µM 105% | NCI/ADR-RES ovarian; 10 µM 98.7%
active: IGROV1 ovarian; 10 µM 9.45% | HS 578T breast; 10 µM 7.64%

O=C(NN1C(=O)/C(=C/C=C/c2ccc([N+](=O)[O-])o2)SC1=S)c1ccc(O)cc1
active: RPMI-8226 leukemia; 10 µM unless noted -26.1% | OVCAR-8 ovarian; 10 µM unless noted -70.9% | OVCAR-5 ovarian; 10 µM unless noted -98.7% | OVCAR-4 ovarian; 10 µM unless noted -99.8% | SK-OV-3 ovarian; 10 µM unless noted -98.9% | IGROV1 ovarian; 10 µM unless noted -95.6% | OVCAR-3 ovarian; 10 µM unless noted -88.6% | HS 578T breast; 10 µM unless noted -1.61% | NCI/ADR-RES ovarian; 10 µM unless noted -22.3%

CC/C(=C(\c1ccc(O)cc1)c1ccc(OCCN(C)C(=O)CCOCCNC(=O)c2ccc3c(c2)CN([C@@H]2CCC(=O)NC2=O)C3=O)cc1)c1ccccc1
inactive: RPMI-8226 leukemia; 1 µM 99.1% | RPMI-8226 leukemia; 10 µM 93.9% | OVCAR-8 ovarian; 1 µM 103% | OVCAR-8 ovarian; 10 µM 77.6% | OVCAR-5 ovarian; 1 µM 93.4% | OVCAR-5 ovarian; 10 µM 79.5% | OVCAR-4 ovarian; 1 µM 109% | OVCAR-4 ovarian; 10 µM 96.1% | SK-OV-3 ovarian; 1 µM 82.7% | SK-OV-3 ovarian; 10 µM 87.9% | IGROV1 ovarian; 1 µM 70.4% | IGROV1 ovarian; 10 µM 53.6% | OVCAR-3 ovarian; 1 µM 93.7% | OVCAR-3 ovarian; 10 µM 105% | HS 578T breast; 1 µM 75.9% | HS 578T breast; 10 µM 69.3% | NCI/ADR-RES ovarian; 1 µM 106% | NCI/ADR-RES ovarian; 10 µM 102%

Cc1ccc(-c2cc(-c3ccccc3)[nH]c(=O)c2C#N)cc1
inactive: SR leukemia 73.3% | OVCAR-8 ovarian; 10 µM unless noted 93.5% | OVCAR-5 ovarian; 10 µM unless noted 109% | OVCAR-4 ovarian; 10 µM unless noted 94.1% | IGROV1 ovarian; 10 µM unless noted 91.9% | OVCAR-3 ovarian; 10 µM unless noted 98.4% | HS 578T breast; 10 µM unless noted 84.6% | NCI/ADR-RES ovarian; 10 µM unless noted 82.3%

O=C(N=Nc1c(O)[nH]c2ccc(Br)cc12)c1ccc2nc(-c3ccc(Cl)cc3)[nH]c2c1
active: OVCAR-8 ovarian; 10 µM unless noted -25.9% | OVCAR-4 ovarian; 10 µM unless noted -28% | IGROV1 ovarian; 10 µM unless noted -49.4% | OVCAR-3 ovarian; 10 µM unless noted -4.77% | HS 578T breast; 10 µM unless noted -1.71%
inactive: RPMI-8226 leukemia; 10 µM unless noted 58.6% | OVCAR-5 ovarian; 10 µM unless noted 10.6% | SK-OV-3 ovarian; 10 µM unless noted 24.3% | NCI/ADR-RES ovarian; 10 µM unless noted 92.4%

CC(C)(C)c1ccc(OCc2nc3ccccc3n2-c2cccc(N)c2)cc1
inactive: SR leukemia 26.3% and 92.3% | OVCAR-8 ovarian; 10 µM unless noted 72.3% and 110% | OVCAR-5 ovarian; 10 µM unless noted 85.7% and 111% | OVCAR-4 ovarian; 10 µM unless noted 49.6% and 105% | SK-OV-3 ovarian; 10 µM unless noted 103% and 107% | IGROV1 ovarian; 10 µM unless noted 65.7% and 108% | OVCAR-3 ovarian; 10 µM unless noted 53.1% and 128% | HS 578T breast; 10 µM unless noted 53.9% and 96.3% | NCI/ADR-RES ovarian; 10 µM unless noted 50.2% and 101%

Cc1ccc(C(=O)Nc2cc(-n3ccnc3C)cc(C(F)(F)F)c2)cc1C#Cc1cnc2cccnn12
inactive: OVCAR-8 ovarian; 10 µM unless noted 18.5% | OVCAR-4 ovarian; 10 µM unless noted 15.6% | OVCAR-3 ovarian; 10 µM unless noted 37.8%
active: SR leukemia -17.9% | OVCAR-5 ovarian; 10 µM unless noted 7.14% | SK-OV-3 ovarian; 10 µM unless noted -0.287% | IGROV1 ovarian; 10 µM unless noted 4.66% | HS 578T breast; 10 µM unless noted -25.9% | NCI/ADR-RES ovarian; 10 µM unless noted 4.26%

O=C(CSc1nc2ccccc2c(=O)[nH]1)NNC(=O)c1ccccc1Cl
inactive: SR leukemia 113% | OVCAR-8 ovarian; 10 µM unless noted 100% | OVCAR-5 ovarian; 10 µM unless noted 129% | OVCAR-4 ovarian; 10 µM unless noted 99.6% | SK-OV-3 ovarian; 10 µM unless noted 103% | IGROV1 ovarian; 10 µM unless noted 128% | OVCAR-3 ovarian; 10 µM unless noted 118% | HS 578T breast; 10 µM unless noted 97.1% | NCI/ADR-RES ovarian; 10 µM unless noted 123%

Cc1ccc(C(C(=O)NC2CCCCC2)N(Cc2ccccc2Cl)C(=O)c2ccc(CN3CCOCC3)o2)o1 (stereo not given)
inactive: SR leukemia 103% | OVCAR-8 ovarian; 10 µM unless noted 104% | OVCAR-5 ovarian; 10 µM unless noted 99.8% | OVCAR-4 ovarian; 10 µM unless noted 96.8% | SK-OV-3 ovarian; 10 µM unless noted 112% | OVCAR-3 ovarian; 10 µM unless noted 110% | HS 578T breast; 10 µM unless noted 86% | NCI/ADR-RES ovarian; 10 µM unless noted 87.5%

CC/C(=C(/c1ccc(O)cc1)c1ccc(OCCN(C)C(=O)CCOCCNC(=O)Cc2ccc3c(c2)CN([C@@H]2CCC(=O)NC2=O)C3=O)cc1)c1ccccc1
inactive: RPMI-8226 leukemia; 1 µM 88% | RPMI-8226 leukemia; 10 µM 78.3% | OVCAR-8 ovarian; 1 µM 87.8% | OVCAR-8 ovarian; 10 µM 34.7% | OVCAR-5 ovarian; 1 µM 97.5% | OVCAR-5 ovarian; 10 µM 86.7% | OVCAR-4 ovarian; 1 µM 102% | OVCAR-4 ovarian; 10 µM 75.7% | SK-OV-3 ovarian; 1 µM 88.7% | SK-OV-3 ovarian; 10 µM 79.6% | OVCAR-3 ovarian; 1 µM 102% | OVCAR-3 ovarian; 10 µM 68.4% | HS 578T breast; 1 µM 61.4% | HS 578T breast; 10 µM 30.4% | NCI/ADR-RES ovarian; 1 µM 109% | NCI/ADR-RES ovarian; 10 µM 99.6%

From PubChem BioAssay (NCI)
